SW480 rereplic – DNA re-replication induction in SW480 cells; SW480 DNA re-replication, Hoechst DNA content imaging, 48 h; Potency, µM (top dose mostly 46.1 µM), inactives show at the highest dose re-replication activation, most hits filed as activators; hit rate 1.8% among 340,000; note: % of control where 0% means no effect; nearly all actives have a fitted effect of over 55% in size
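Image-based DNA-content assay: after two days of treatment, nuclei were labelled with the DNA dye Hoechst and imaged, and hits were compounds raising the count of nuclei showing high fluorescence intensity.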
MCF10A rereplic – induces DNA re-replication in MCF 10a normal breast cells | MCF 10A DNA re-replication, Hoechst nuclear intensity, 48 h | Potency, µM (titrated, usually from 46.1 µM), without a hit: at the highest dose activity, positive = re-replication, hits mostly activators | hit rate 2.9% among 350,000; note: % of control where 0% means no effect; nearly all actives have a fitted effect of over 50% in size
KB-3-1 tox – kills parental KB-3-1 adenocarcinoma cells; AID 1347075; KB-3-1 viability, CellTiter-Glo ATP luminescence, 72 h; Potency, µM (doses to about 46.1 µM), usual class: cytotoxic; hit rate 1.4% among 400,000; note: % is set by controls: 0 for no effect and ±100 for the full control effect; nearly all actives have a fitted effect of over 60% in size
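KB-3-1 parental drug-naive adenocarcinoma cells in DMEM/10% FBS, incubated 72 h at 37 C with pin-transferred compounds across a concentration series. Viability by CellTiter-Glo luminescence; concentration-response curves fitted after normalization.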
HT1080 IDH1KD tx – toxicity to HT-1080 IDH1 knockdown cells (counter line) | Potency, µM (top dose mostly 46.1 µM), for the others: top-dose activity, negative = toxicity, usual class: cytotoxic | AID 686971 | hit rate 2% among 360,000 | HT-1080 IDH1 knockdown viability, ATP luminescence, 48 h;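 note: 0% = DMSO wells and -100% = cell-free medium wells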
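Cytotoxicity counter-line: IDH1KD HT-1080, 48 h, CellTiter-Glo. Curves classed by r2, magnitude and activity.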
HT1080-NT tox – kills 2HG-producing HT-1080-NT fibrosarcoma cells. hit rate 1.6% among 360,000. AID 686970. Potency, µM (highest dose often 46.1 µM), without a hit: at the highest dose activity, negative = less viability, usual class: cytotoxic. HT-1080-NT fibrosarcoma viability, CellTiter-Glo ATP luminescence, 48 h;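 note: NT is the 2HG producing partner of a matched IDH1 knockdown line; 0% = DMSO-treated cells and -100% = media-only wells without cells; nearly all actives have a fitted effect of over 55% in size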
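Luminescent CellTiter-Glo readout after 48 hours of compound exposure at 37 degrees C defined viability of HT-1080-NT cells. Activity was normalized to DMSO wells and cell-free media wells; concentration-response curves were fitted and assigned curve classes.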
KB-V1 MDR tox – KB-V1 MDR subline cytotoxicity. KB-V1 MDR cells viability, CellTiter-Glo, 72 h. Potency, µM (titrated, usually from 46.1 µM), most hits filed as cytotoxic. hit rate 3.4% among 400,000; note: % is set by controls: 0 for no effect and ±100 for the full control effect; nearly all actives have a fitted effect of over 60% in size
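qHTS viability screen in drug-selected KB-V1 MDR cells: 72 h compound treatment at 37 degrees C, ATP luminescence end point.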
Numbers without * were called inactive; [ ] = another dose, or the depositor's remark. Most compounds without a hit are left out; they make up all but 8% or so of the library. Calls come from the whole dose curve; as a rule, active = well fitted curve in the direction sought with a large enough effect; inconclusive = small, poorly fitted or top-dose-only effect, or another doubt; inactive = no such curve, though single readings can be large; an effect the other way counts as inactive or inconclusive. Potency is the fitted concentration of half-maximal effect.

For CN(c1cccc(NC(=O)c2ccc(Cl)c(S(=O)(=O)Nc3ccccc3)c2)c1)S(C)(=O)=O the results were SW480 rereplic 8.0%, MCF10A rereplic 8.6%, KB-3-1 tox inactive, HT1080 IDH1KD tx inconclusive, HT1080-NT tox inconclusive and KB-V1 MDR tox inactive.
Screening O=C(C[n+]1cnn(CC(=O)c2ccc(Cl)cc2Cl)c1)c1ccc([N+](=O)[O-])cc1 returned SW480 rereplic inconclusive, MCF10A rereplic 10.6%, KB-3-1 tox 18.4µM*, HT1080 IDH1KD tx -14.1%, HT1080-NT tox -15.5% and KB-V1 MDR tox inactive.
For CCOc1ccc(C(=O)COC(=O)c2cc([N+](=O)[O-])ccc2N2CCOCC2)cc1 the results were SW480 rereplic 4.11µM*, MCF10A rereplic inconclusive, KB-3-1 tox inconclusive, HT1080 IDH1KD tx inconclusive, HT1080-NT tox inconclusive and KB-V1 MDR tox inconclusive.
Screening O=C(Nc1ccc(OC(F)F)cc1)c1nc(SCc2ccccc2F)ncc1Cl returned KB-3-1 tox inactive and KB-V1 MDR tox inactive.
`Cc1cc(Cl)ccc1Oc1ccccc1C(=O)CC#N` gave SW480 rereplic 5.5%, MCF10A rereplic 23.1µM*, KB-3-1 tox inactive, HT1080 IDH1KD tx -1.3%, HT1080-NT tox -3.1% and KB-V1 MDR tox inactive.
Screening Cc1[nH]c2ccccc2c1/C=C/c1c(C)[nH]c2ccccc12 returned KB-3-1 tox inconclusive and KB-V1 MDR tox inactive.
Screening CC(Sc1ncc(S(=O)(=O)c2ccc(C(C)C)cc2)c(N)n1)C(=O)Nc1ccccc1 (stereo not given) returned KB-3-1 tox inconclusive and KB-V1 MDR tox inactive.
`COC(=O)c1c(-c2ccc(Cl)cc2)noc1N1CCN(c2ccc(F)cc2)CC1` gave KB-3-1 tox inactive and KB-V1 MDR tox inactive.
CCC(=O)NC(=S)Nc1cccc(Cl)c1N1CCCCC1 was read as SW480 rereplic 11.2µM*, MCF10A rereplic inconclusive, KB-3-1 tox inconclusive, HT1080 IDH1KD tx 5.62µM*, HT1080-NT tox 4.47µM* and KB-V1 MDR tox inactive.
CC(CC(=O)NCc1ccc(Cl)cc1)CC1=NS(=O)(=O)c2ccccc2N1 (stereo not given) was read as KB-3-1 tox inactive and KB-V1 MDR tox inactive.
For COc1cc(-c2noc(-c3cc(C)[nH]n3)n2)cc(OC)c1OC the results were KB-3-1 tox inactive and KB-V1 MDR tox inactive.
Screening COc1ccc(C(=O)Nc2c(O)ccc3ccccc23)cc1OC returned SW480 rereplic -18.8%, MCF10A rereplic -0.4%, KB-3-1 tox inactive, HT1080 IDH1KD tx inconclusive, HT1080-NT tox -16.4% and KB-V1 MDR tox inactive.
Screening O=S(=O)(Nc1cccc(-c2ccc(N3CCCCCC3)nn2)c1)c1ccc(F)cc1 returned SW480 rereplic inconclusive, MCF10A rereplic 14.6µM*, KB-3-1 tox inconclusive, HT1080 IDH1KD tx -28.1%, HT1080-NT tox inconclusive and KB-V1 MDR tox inactive.
Cc1c(C(=O)Oc2cccc3cccnc23)oc2ccccc12 was read as SW480 rereplic inconclusive, MCF10A rereplic inconclusive, KB-3-1 tox inactive, HT1080 IDH1KD tx 23.1µM*, HT1080-NT tox 23.1µM* and KB-V1 MDR tox inactive.
`COc1ccc(CC(=O)Nc2ccccc2-c2ccccc2)cc1OC` gave SW480 rereplic 1.2%, MCF10A rereplic 2.5%, KB-3-1 tox inconclusive, HT1080 IDH1KD tx -9.1%, HT1080-NT tox -7.4% and KB-V1 MDR tox 14.6µM*.
COC(=O)c1c(C)sc(-c2c(-c3ccc4c(c3)OCCO4)[nH]c3[nH]c(=O)[nH]c(=O)c23)c1O was read as KB-3-1 tox inactive and KB-V1 MDR tox inactive.
CC(C)C1N=C(c2ccc3c(c2)OCO3)CC(c2ccccc2O)N1 (stereo not given) was read as SW480 rereplic inconclusive, MCF10A rereplic 20.6µM*, KB-3-1 tox inconclusive, HT1080 IDH1KD tx inconclusive, HT1080-NT tox inconclusive and KB-V1 MDR tox inconclusive.
Screening N#CCCN(C(=O)COC(=O)c1cccc(S(=O)(=O)N2CCCC2)c1)c1ccc(F)cc1 returned SW480 rereplic -0.8%, MCF10A rereplic 1.8%, KB-3-1 tox inactive, HT1080 IDH1KD tx 9.7%, HT1080-NT tox 6.5% and KB-V1 MDR tox inactive.
COc1ccc(NC(=O)NCCN2CCc3ccccc3C2)cc1 was read as SW480 rereplic -3.1%, MCF10A rereplic -1.6%, KB-3-1 tox inactive, HT1080 IDH1KD tx 1.2%, HT1080-NT tox -0.9% and KB-V1 MDR tox inactive.
Screening O=C(OCc1ccc(Br)cc1)c1ccncc1 returned SW480 rereplic inconclusive, MCF10A rereplic 6.9%, KB-3-1 tox inactive, HT1080 IDH1KD tx 8.9%, HT1080-NT tox -0.5% and KB-V1 MDR tox inactive.
Screening O=c1oc2ccc(Br)cc2cc1S(=O)(=O)c1ccc(F)cc1 returned SW480 rereplic 27.9%, MCF10A rereplic 5.17µM*, KB-3-1 tox 29.1µM*, HT1080 IDH1KD tx 14.6µM*, HT1080-NT tox inconclusive and KB-V1 MDR tox inconclusive.
For Cc1ccc(-c2csc(C(O)(c3ccccc3)C(F)(F)F)n2)cc1C (stereo not given) the results were KB-3-1 tox inactive, HT1080 IDH1KD tx inconclusive, HT1080-NT tox 25.9µM* and KB-V1 MDR tox inactive.
`CC(C)OC(=O)NC(C)(C)COC(=O)Nc1cccc(Cl)c1` gave SW480 rereplic -6.6%, MCF10A rereplic 0.7%, KB-3-1 tox inconclusive, HT1080 IDH1KD tx -18.3%, HT1080-NT tox -24.1% and KB-V1 MDR tox 9.2µM*.
Screening O=C(NCCS(=O)(=O)N1CCN(C(=O)c2ccco2)CC1)c1ccccc1 returned KB-3-1 tox inactive, HT1080 IDH1KD tx 6.0%, HT1080-NT tox 8.6% and KB-V1 MDR tox inactive.
For O=c1cc(N2CCN(c3ccccc3Cl)CC2)[nH]c(=O)n1Cc1ccc(F)cc1 the results were SW480 rereplic inconclusive, MCF10A rereplic 2.06µM*, KB-3-1 tox 4.61µM*, HT1080 IDH1KD tx 2.59µM*, HT1080-NT tox inconclusive and KB-V1 MDR tox 20.6µM*.
